FBPA coupling cs = qHTS Assay for Inhibitors of Fructose-1,6-bisphosphate Aldolase from Giardia Lamblia: Coupling assay counterscreen | coupling enzyme system counterscreen, AmpLite Red fluorescence | activity change, negative = inhibition, % at 58.2 µM, hits read low | actives 0.67% (n = 290,000); in the data active = activity change below about -30%
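Fluorescence at 525 nm excitation and 598 nm emission measured inhibition of the coupled detection system without aldolase. Compounds (at 57.5 uM final) were preincubated 10 min at room temperature with coupling enzyme reagent before a 20 min substrate/AmpLite Red step.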
ELG1 DNA repair = qHTS screen for small molecules that inhibit ELG1-dependent DNA repair in human embryonic kidney (HEK293T) cells expressing luciferase-tagged ELG1; HEK293T ELG1-luciferase reporter, luminescence, 16 h; DNA damage induced by 5-fluorouridine; Potency, µM (doses to about 46.1 µM), for inactives: at the top dose activity change, negative = inhibition, most hits filed as inhibitors; actives 2.3% (n = 330,000); also: potency is read from the fitted curve at half-maximal effect; nearly all actives have a fitted effect of over 55% in size
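DMSO vehicle served as the neutral condition. Each well held 2,000 cells given 5-fluorouridine plus compound; after 16 hr at 37 °C/5% CO2, ONE-Glo was added and luciferase measured 30 min later.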
Gal4-VP16 FLuc = VP16 counterscreen qHTS for inhibitors of ROR gamma transcriptional activity | Drosophila S2 Gal4-VP16 UAS-luciferase, luminescence, 20 h | Potency, µM (titrated, usually from 53.6 µM), for the others: at the top dose activity, negative = inhibition, most hits filed as inhibitors | actives 3.5% (n = 310,000);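 also: Gal4-VP16 expression switched on by copper sulfate through the metallothionein promoter; potency is read from the fitted curve at half-maximal effect; nearly all actives have a fitted effect of over 50% in size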
RORg inh = qHTS for inhibitors of ROR gamma transcriptional activity; Nuclear receptor ROR-gamma (Mus musculus), P51450; Drosophila S2 Gal4-RORgamma UAS-luciferase reporter, 20 h; Potency, µM (doses to about 53.6 µM), for inactives: at the top dose activity change, negative = inhibition, usual class: inhibitors; actives 5.4% (n = 310,000); AID 2551, 2010; also: potency is read from the fitted curve at half-maximal effect; nearly all actives have a fitted effect of over 60% in size
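Drosophila Schneider cells stably carrying a metallothionein-driven Gal4 DBD–ROR gamma fusion and a UAS-Photinus luciferase reporter were exposed to compound for 1 hr, then induced with copper sulfate (700 uM final) for 20 hr at ambient temperature before luminescence reading.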
TSHR antagonist = Antagonists of the Thyroid Stimulating Hormone Receptor: HTS campaign; TSHR-expressing cells, TSH-stimulated cAMP HTRF, 2 h; active compounds read low; Thyrotropin receptor (Homo sapiens), P16473; AID 504810, 2011; actives 0.2% (n = 330,000); activity change, negative = inhibition, % at 11.5 µM;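 active = activity change below a set negative limit, meaning inhibition stronger than a set level, cut at about -70% in these data; inconclusive = activity change between two set negative limits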
Target sequence (P16473 whole entry, looked up): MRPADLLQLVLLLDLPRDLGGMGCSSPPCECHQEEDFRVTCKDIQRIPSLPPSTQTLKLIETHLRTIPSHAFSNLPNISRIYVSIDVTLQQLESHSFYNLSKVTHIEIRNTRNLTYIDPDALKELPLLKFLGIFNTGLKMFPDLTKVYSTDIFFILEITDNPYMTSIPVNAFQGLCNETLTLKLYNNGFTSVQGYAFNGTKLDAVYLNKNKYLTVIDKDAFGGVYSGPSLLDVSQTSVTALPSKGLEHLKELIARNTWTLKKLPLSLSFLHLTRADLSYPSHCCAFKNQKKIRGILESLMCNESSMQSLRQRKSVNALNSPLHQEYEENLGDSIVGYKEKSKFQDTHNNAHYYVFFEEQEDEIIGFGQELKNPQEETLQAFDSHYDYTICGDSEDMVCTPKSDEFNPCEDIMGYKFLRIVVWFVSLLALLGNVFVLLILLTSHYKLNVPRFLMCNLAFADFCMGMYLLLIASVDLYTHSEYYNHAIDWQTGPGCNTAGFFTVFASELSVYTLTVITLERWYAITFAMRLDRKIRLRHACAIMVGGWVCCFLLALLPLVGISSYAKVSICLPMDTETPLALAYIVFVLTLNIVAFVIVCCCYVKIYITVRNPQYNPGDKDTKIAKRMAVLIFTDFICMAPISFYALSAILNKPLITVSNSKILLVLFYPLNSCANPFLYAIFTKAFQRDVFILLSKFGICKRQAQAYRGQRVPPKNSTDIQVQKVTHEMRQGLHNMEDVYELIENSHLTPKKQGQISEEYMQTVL
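Freshly harvested TSHR cells receive pin-tooled compound, then EC80 TSH at 4nM final. After 2 hours at 37 deg C, antibody in lysis buffer and cAMP-d2 are added; 30 minutes at ambient temperature precede the HTRF read.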
The depositor's hits bear a star; [ ] = remark or other dose. An excerpt weighted towards active compounds, which were near 8% of everything screened. Unless noted, calls follow the shape of the dose curve; as a rule, active = well fitted curve in the direction sought with a large enough effect; inconclusive = small, poorly fitted or top-dose-only effect, or another doubt; inactive = no such curve, though single readings can be large; an effect the other way counts as inactive or inconclusive. % is scaled to controls: 0 for no effect and ±100 for the full control effect.

O=C(Nc1ccccn1)c1cc(-c2ccc(Cl)s2)nc2ccccc12 was read as ELG1 DNA repair inconclusive and TSHR antagonist -20.
`C/C(=N\Nc1cc(-c2ccccc2)nc(-c2ccccc2)n1)c1ccc(O)c(C)c1` gave FBPA coupling cs 0, ELG1 DNA repair inconclusive, Gal4-VP16 FLuc 13µM*, RORg inh 8.9µM* and TSHR antagonist 34.
Screening COC(=O)CCC(=O)OC1(C)C(=O)C2=CN(Cc3ccccc3)C(c3ccc(OC)cc3)=CC2=C(Br)C1=O (stereo not given) returned FBPA coupling cs -4.
`O=c1c2c(nc3n1CCCCC3)sc1c(O)c(Br)ccc12` gave FBPA coupling cs -9, ELG1 DNA repair inconclusive, Gal4-VP16 FLuc 4.5µM*, RORg inh 8.9µM* and TSHR antagonist -12.
O=C(O)CC(c1ccccc1)N1C(=O)c2cccc([N+](=O)[O-])c2C1=O (stereo not given) was read as FBPA coupling cs 0, ELG1 DNA repair 0%, Gal4-VP16 FLuc -5%, RORg inh -4% and TSHR antagonist 4.
For COC(=O)C1CN(C(=O)COc2ccc(Cl)c(C)c2)c2ccccc2O1 (stereo not given) the results were FBPA coupling cs -5, ELG1 DNA repair 0%, Gal4-VP16 FLuc 4%, RORg inh inconclusive and TSHR antagonist -2.
For CCOC(=O)Cc1cc(=O)n2[nH]c(C)c(-c3ccc(OC)cc3)c2n1 the results were FBPA coupling cs -2, ELG1 DNA repair 5%, RORg inh -15%[0.365 µM] and TSHR antagonist 4.
`Cc1cccc(OCC(=O)N/N=C\c2cn(C)c3ccccc23)c1` gave FBPA coupling cs -2, ELG1 DNA repair 5.8µM*, Gal4-VP16 FLuc inconclusive, RORg inh inconclusive and TSHR antagonist -22.
COc1cccc(/C=N/n2c(-c3cc(C)[nH]n3)n[nH]c2=S)c1 was read as FBPA coupling cs 1, ELG1 DNA repair 15%, Gal4-VP16 FLuc -14%, RORg inh -48% and TSHR antagonist -17.
Screening O=C(CCN1C(=O)C2C3C=CC(C4CC34)C2C1=O)Oc1cccc2cccnc12 (stereo not given) returned FBPA coupling cs -7, ELG1 DNA repair 2%, Gal4-VP16 FLuc 7.9µM*, RORg inh 2µM* and TSHR antagonist 0.
For O=C(COC(=O)c1ccccc1C(=O)OCC(=O)NCCc1c[nH]c2ccccc12)NCCc1c[nH]c2ccccc12 the results were ELG1 DNA repair inconclusive and TSHR antagonist -14.
COc1cccc(-c2nc(-c3cccs3)no2)c1 was read as FBPA coupling cs 0, ELG1 DNA repair inconclusive, Gal4-VP16 FLuc inconclusive, RORg inh 13µM* and TSHR antagonist -6.
COC(=O)[C@]1(C)N[C@H](c2ccc(-c3ccccc3)cc2)[C@@H]2C(=O)N(C)C(=O)[C@@H]21 was read as ELG1 DNA repair inconclusive and TSHR antagonist -23.
For O=[N+]([O-])c1ccc(Sc2cc[n+]([O-])c3ccccc23)c([N+](=O)[O-])c1 the results were FBPA coupling cs 0, ELG1 DNA repair inconclusive, Gal4-VP16 FLuc 18µM*, RORg inh 11µM* and TSHR antagonist 6.
For O=C(c1ccc(C(F)(F)F)cc1)N1CCN(S(=O)(=O)c2ccc3c(c2)OCCCO3)CC1 the results were ELG1 DNA repair inconclusive, Gal4-VP16 FLuc -4%, RORg inh 13µM* and TSHR antagonist 0.
C/C(Cn1nnc([N+](=O)[O-])n1)=N\NC(=O)c1ccc(O)cc1 was read as FBPA coupling cs -29, ELG1 DNA repair inconclusive, Gal4-VP16 FLuc 7.9µM*, RORg inh 2.8µM* and TSHR antagonist 13.
Screening COc1ccccc1C(=O)Nc1ccc(S(=O)(=O)Nc2cnc3ccccc3n2)cc1 returned FBPA coupling cs 6, ELG1 DNA repair 11%, Gal4-VP16 FLuc -13%, RORg inh 10% and TSHR antagonist -6.

Screening results (PubChem)
